From the supplement of paper PMC4466140

biological target: SpBzz1-D2; assay: SPOT peptide array binding signal intensity (averaged, normalized) (arbitrary units (background-subtracted, floor 0; scale differs between SH3 domains)); higher = stronger binding of the SH3 domain to the peptide
Summary of the method: (§1)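 Detection of bound protein relied on anti-GST antibody, an HRP anti-mouse secondary and luminol, with imaging and quantification in Genespotter. The bound protein was GST-fused SH3 domains from four yeast species, incubated at 10 μg/ml overnight at 4°C in TBS-based blocking buffer on cellulose membranes carrying synthetic 15-mer peptides with cysteines replaced by serines. Binding signal is normalized, background-subtracted spot intensity averaged over replicates, in arbitrary units that differ between domains.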

Binder | SPOT peptide array binding signal intensity
LTRRFPFLFPFDTRM | ≤ 0

biological target: SpCyk3; assay: as above
Summary of the method: as §1

Binder | SPOT peptide array binding signal intensity
LTRRFPFLFPFDTRM | 11.5

biological target: SpHof1; assay: as above
Summary of the method: as §1

Binder | SPOT peptide array binding signal intensity
LTRRFPFLFPFDTRM | 72.5

biological target: SpHof1-2; assay: as above
Summary of the method: as §1

Binder | SPOT peptide array binding signal intensity
LTRRFPFLFPFDTRM | 11.5

biological target: SpHof1-3; assay: as above
Summary of the method: as §1

Binder | SPOT peptide array binding signal intensity
LTRRFPFLFPFDTRM | 1320

biological target: SpHse1; assay: as above
Summary of the method: as §1

Binder | SPOT peptide array binding signal intensity
LTRRFPFLFPFDTRM | 1740

biological target: SpLsb1; assay: as above
Summary of the method: as §1

Binder | SPOT peptide array binding signal intensity
LTRRFPFLFPFDTRM | ≤ 0

biological target: SpLsb4; assay: as above
Summary of the method: as §1

Binder | SPOT peptide array binding signal intensity
LTRRFPFLFPFDTRM | ≤ 0

biological target: SpMyo1; assay: as above
Summary of the method: as §1

Binder | SPOT peptide array binding signal intensity
LTRRFPFLFPFDTRM | 7

biological target: SpNbp2; assay: as above
Summary of the method: as §1

Binder | SPOT peptide array binding signal intensity
LTRRFPFLFPFDTRM | 69

biological target: SpPex13; assay: as above
Summary of the method: as §1

Binder | SPOT peptide array binding signal intensity
LTRRFPFLFPFDTRM | 14

biological target: SpRvs167; assay: as above
Summary of the method: as §1

Binder | SPOT peptide array binding signal intensity
LTRRFPFLFPFDTRM | 2.17

biological target: SpSla1-D1-D2; assay: as above
Summary of the method: as §1

Binder | SPOT peptide array binding signal intensity
LTRRFPFLFPFDTRM | 2.5

biological target: SpSla1-D3; assay: as above
Summary of the method: as §1

Binder | SPOT peptide array binding signal intensity
LTRRFPFLFPFDTRM | 5
